# The whole screen tested about 330,000 compounds, of which about 670 (0.2%) were called active.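 The calls were made as follows: active = activity change below a set negative limit, meaning inhibition stronger than a set level (cut at about -70% in these data); inconclusive = activity change between two set negative limits; inactive = the rest.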 Many of the other results were omitted from the sample, so actives are more common in it than they were.
# Target: Thyrotropin receptor (Homo sapiens) (UniProt P16473)
# Assay: Antagonists of the Thyroid Stimulating Hormone Receptor: HTS campaign
# Details: TSHR-expressing cells, TSH-stimulated cAMP HTRF, 2 h; at 11.5 µM; stronger effect = lower value
# Text: The thyroid-stimulating hormone receptor (TSHR) is a member of the 7 trans-membrane-spanning receptor (7TMR) family of cell surface receptors. TSHR-mediated hyperthyroidism is important in thyroid pathology. The development of small molecule antagonists of TSHR may lead to therapeutic approaches for TSHR-mediated hyperthyroidism caused by constitutively activating mutations or stimulating auto-antibodies associated with Graves' disease. Graves' disease is the leading cause of hyperthyroidism and is caused by autoantibodies that stimulate TSHR (TsAbs) causing thyroid growth and unregulated overproduction of thyroid hormones and existing treatments have liabilities (agranulocytosis). In addition, TSHRs are known to be expressed in multiple extrathyroidal tissues including bone, brain, kidney, testis, fat and cells of the immune system but the role of the TSHR in these tissues is not clear. Therefore, TSHR antagonists/inverse agonists could be used as probes of extrathyroidal TSHR function. Finally, TSHR inverse agonists, which are a subclass of antagonists that inhibit agonist-independent (or basal or constitutive) TSHR signaling, could be used to inhibit TSH-independent signaling in patients with recurrent or metastatic thyroid cancer who are receiving thyroid hormone to suppress TSH. In collaboration between scientist from the NCGC and the NIDDK, a miniaturized HTRF high-throughput screen was developed. It's a cell based assay, where an anti cAMP antibody contains a fluorescent cryptate tag (excitation 337 nm; emission 620 nm) and the acceptor is cAMP-d2 (excitation 620 nm; emission 665 nm). When antibody and cAMP-d2 interact and are excited by a 337 nm light, a FRET occurs resulting in emission at 665 nm. The assay is competition between cAMP-d2 and cAMP (from the cell lysate). The homogeneous protocol allows for one step dispense after stimulation that is automation friendly. NIH Chemical Genomics Center [NCGC] NIH Molecular Libraries Probe Centers Network [MLPCN] MLPCN Grant: MH090855-01 Assay Submitter (PI): Marvin Gerhengorn
# 1. 3ul of 200 TSHR freshly harvested cells/well are dispensed into a 1536 TC-treated white solid bottom plate. 2. Through pintool addition, 23nl of compounds and control in 100% DMSO are added to the plate. 3. Then 1ul of EC80 TSH (4nM final) is added to the plate. 4. Assay is incubated at 37 deg C for 2 hours. 5. 2ul of cAMP antibody diluted 1:20 in lysis buffer is added. 6. Immediately following, 2ul of d2 diluted 1:20 in HBSS is added seperately. 7. The assay is incubated for 30 minutes at ambient room temperature. 8. The result is obtained by using a ViewLux read-out with HTRF settings.
# % is scaled to controls: 0 for no effect and ±100 for the full control effect.
# Thyrotropin receptor (Homo sapiens), sequence (P16473 whole entry, looked up): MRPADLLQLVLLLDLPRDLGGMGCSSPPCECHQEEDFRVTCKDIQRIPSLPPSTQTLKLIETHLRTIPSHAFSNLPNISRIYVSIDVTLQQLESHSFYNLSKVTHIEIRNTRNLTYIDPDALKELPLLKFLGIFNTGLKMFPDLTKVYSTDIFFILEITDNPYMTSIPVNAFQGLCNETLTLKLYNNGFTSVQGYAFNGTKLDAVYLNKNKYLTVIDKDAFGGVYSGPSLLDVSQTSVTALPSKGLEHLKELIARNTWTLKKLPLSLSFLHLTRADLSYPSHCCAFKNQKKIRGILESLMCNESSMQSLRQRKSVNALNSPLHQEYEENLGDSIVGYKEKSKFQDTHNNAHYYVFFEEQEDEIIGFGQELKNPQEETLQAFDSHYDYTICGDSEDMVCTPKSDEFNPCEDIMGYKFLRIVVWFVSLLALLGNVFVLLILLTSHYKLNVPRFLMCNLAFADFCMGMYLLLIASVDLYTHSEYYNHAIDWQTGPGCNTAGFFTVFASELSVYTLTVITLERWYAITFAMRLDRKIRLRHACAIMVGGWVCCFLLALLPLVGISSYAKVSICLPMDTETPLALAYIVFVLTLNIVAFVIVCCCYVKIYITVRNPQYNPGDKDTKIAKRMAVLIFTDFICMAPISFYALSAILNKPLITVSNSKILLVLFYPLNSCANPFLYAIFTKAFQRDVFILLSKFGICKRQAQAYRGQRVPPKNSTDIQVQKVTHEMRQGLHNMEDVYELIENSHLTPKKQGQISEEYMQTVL
row,Structure (SMILES),"activity change, negative = inhibition"
1,COC(=O)C1=C(c2ccc(F)cc2OCc2ccccc2)C[C@@H]2CC[C@H]1N2C(=O)NCc1ccc(Cl)cc1,-10% (inactive)
2,C[C@]12CCC3C(CC[C@H]4C[C@@H](O)CC[C@]34C)C1CC[C@@H]2O (stereo not given in full),3.15% (inactive)
3,COC(=O)C1=C(c2ccc(-c3ccccc3)c(F)c2)C[C@@H]2CC[C@H]1N2C(=O)NCc1ccc(F)cc1,-85% (active)
4,C[C@]12CCC3C(CC[C@H]4C[C@@H](O)CC[C@]34C)C1C[C@@H](O)[C@H]2O (stereo not given in full),2.4% (inactive)
5,c1ccc2c(c1)[I+]c1ccccc1-2,-36.8% (inactive)
6,C[C@]12CC[C@H](O)C[C@H]1CC[C@@H]1C2CC[C@]2(C)[C@@H](C3=CC(=O)OC3)[C@@H](O)C[C@]12O (stereo not given in full),-81.8% (active)
7,CCOC(=O)c1ncn2c1[C@@H]1CCCN1C(=O)c1cc(OC)ccc1-2,-12.5% (inactive)
8,COC(=O)C1=C(c2cccc(OCc3ccccc3)c2)C[C@@H]2CC[C@H]1N2C(=O)NCc1ccc(Br)cc1,-5.89% (inactive)
9,CC(=O)c1c(O)c(C)c(O)c(Cc2c(O)c3c(c(C(=O)/C=C/c4ccccc4)c2O)OC(C)(C)C=C3)c1O,-26.9% (inactive)
10,CC(=O)NBr,-6.86% (inactive)

# Source: PubChem BioAssay AID504810 (National Center for Advancing Translational Sciences (NCATS), 2011)
